Sampled rows, rich in hits. Any-hit rate of the full collection: about 2.4%.
PHOSPHO1 block – PHOSPHO1 (human) inhibition. Q8TCT1. recombinant PHOSPHO1, absorbance phosphatase assay. inhibition, % at 13.3 µM. 1.1% of 290,000 active. AID 1565; in the data active means inhibition above about 60%
Target sequence (Q8TCT1 whole entry, looked up): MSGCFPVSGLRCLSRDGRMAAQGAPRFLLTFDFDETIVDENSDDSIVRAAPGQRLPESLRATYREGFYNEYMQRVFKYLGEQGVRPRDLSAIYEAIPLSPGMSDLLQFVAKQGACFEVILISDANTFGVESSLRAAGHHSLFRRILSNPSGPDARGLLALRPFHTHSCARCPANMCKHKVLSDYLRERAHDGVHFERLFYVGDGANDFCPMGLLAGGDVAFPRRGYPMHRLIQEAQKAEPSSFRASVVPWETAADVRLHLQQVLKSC
Efa HMGR inh – E. faecalis class II HMG-CoA reductase inhibition | 0.41% of 190,000 active | purified E. faecalis HMGR, NADPH absorbance 340 nm kinetic | inhibition, % at 10 µM;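 active means inhibition above a set limit, the median over all tested compounds plus 3 SD, cut at about 9.5% in these data; inconclusive means no clear call, values can overlap the other calls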;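 further: enzyme runs in reverse so mevalonate oxidation gives rising NADPH absorbance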
PABP polyA inh – PABP-poly(A) binding inhibition. AID 2014. PABP-poly(A) RNA binding, fluorescence polarization. P11940. 1% of 290,000 active. calls only at 35 µM;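 further: calls also rest on retests at 20 µM and on dose response follow-up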
eIF4H FP inh – inhibitors of RNA binding by human eIF4H. Q15056. eIF4H fluorescence polarization binding assay. inhibition, % at 35 µM. 0.94% of 290,000 active. AID 2012;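 further: calls also rest on retests at 20 µM and on dose response follow-up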
PABP1 MLLE inh – blocks PAM2 peptide binding to the PABP1 MLLE domain. P11940. GST-MLLE / FITC-PAM2 fluorescence polarization. inhibition, % at 20 µM. 0.36% of 360,000 active; in the data active means inhibition above about 35%, passing the limit was not always enough
Large screens that a line does not name were inactive; ! = not confirmed by another sample. Unless noted, how the calls were made is not given here.

CC[C@@H](CO)NC(=O)[C@@H]1C=C2c3cccc4c3c(cn4C)C[C@H]2N(C)C1	PABP polyA inh inconclusive, eIF4H FP inh inconclusive, PABP1 MLLE inh 75!
CCCCn1c(O)c(C(CC)=Nc2ccc(C(=O)O)cc2)c(=O)[nH]c1=O	eIF4H FP inh 62
C[n+]1c2ccccc2nc2ccc(NCCO)cc21	PABP polyA inh active (no result: Efa HMGR inh)
Cc1ccc(-n2c(C)cc(/C=C3/C(=O)NC(=O)N(Cc4ccco4)C3=O)c2C)cc1	eIF4H FP inh inconclusive
Cc1nn(CCC#N)c2c1P(=S)(N1CCCC1)OC(c1ccc(F)cc1)=N2 (configuration not stated)	PHOSPHO1 block 103
CC(C)N1C(=O)CC2(CC[N+](C)(CCOC(=O)C(O)(c3ccccc3)c3ccccc3)CC2)C1=O (configuration not stated)	PABP polyA inh active, eIF4H FP inh 1.2
Cc1ccc(CN2Cc3ccc(Br)cc3-n3nncc3C2)cc1	none (no result: PHOSPHO1 block, Efa HMGR inh, PABP polyA inh, eIF4H FP inh)
Cc1cc([N+](=O)[O-])c(Cl)cc1NC(=O)C(C)C	none
CC(C)(C)c1ccc(C(=O)C2CCCN(Cc3ccon3)C2)cc1 (configuration not stated)	none
COc1cc(N2CCOCC2)ccc1C=C1C(=O)NC(=O)NC1=O	PABP polyA inh active, eIF4H FP inh 69
CCN(CC)c1ccc(N=Cc2c(O)n(Cc3ccco3)c(=O)[nH]c2=O)cc1	PABP polyA inh inconclusive, eIF4H FP inh inconclusive (no result: Efa HMGR inh)
C[N+](C)(C)CCc1ccc(O)cc1	PABP polyA inh active, eIF4H FP inh inconclusive
COc1cc(N2CCOCC2)ccc1/C=C1\C(=O)NC(=O)N(Cc2cccs2)C1=O	eIF4H FP inh inconclusive
C=CCn1c(O)c(/C=C2\C=Nc3ccccc32)c(=O)[nH]c1=O	PABP polyA inh active, eIF4H FP inh inconclusive (no result: Efa HMGR inh)
Cc1ccc(/C=C2\C(=O)NC(=S)N(c3cccc(F)c3)C2=O)o1	PABP polyA inh active (no result: Efa HMGR inh)
Cc1cccc(C)c1-n1nnnc1C(c1cccc2ccccc12)N1CCC2(CC1)C(=O)NCN2c1ccccc1 (configuration not stated)	none (no result: PHOSPHO1 block, Efa HMGR inh, PABP polyA inh, eIF4H FP inh)
CC(C)c1ccc(N2C(=O)NC(=O)/C(=C/c3cnc(-c4ccccc4)nc3)C2=O)cc1	PABP polyA inh active
COc1ccc(CC2C(=O)NC(=O)N(c3ccccc3)C2=O)c(OC)c1 (configuration not stated)	none
CCOC(=O)c1cccc(C2=C(CNC(=O)c3nccs3)[C@H]3CC[C@@H](C2)N3Cc2ccccc2)c1	none (no result: PHOSPHO1 block, Efa HMGR inh, PABP polyA inh, eIF4H FP inh)
COc1ccc(N2C(=O)/C(=C/c3ccc(C)o3)C(=O)NC2=S)cc1	none (no result: Efa HMGR inh)
O=c1[nH]c(=S)n(C2CC2)c(O)c1C=Nc1ccc2c(c1)OCO2	eIF4H FP inh 68 (no result: Efa HMGR inh)
CN1CC=C2C(C#N)=C(N)C(C#N)(C#N)C(c3ccncc3)C2C1 (configuration not stated)	PABP polyA inh active, eIF4H FP inh 122
C[C@@H]1CN([C@H](C)CO)C(=O)CCCn2cc(nn2)CO[C@H]1CN(C)C(=O)Oc1cccc2ccccc12	none (no result: PHOSPHO1 block, Efa HMGR inh, PABP polyA inh, eIF4H FP inh)
NNCc1ccccc1	none (no result: PHOSPHO1 block, Efa HMGR inh, PABP polyA inh, eIF4H FP inh)
CC(C)(C)n1nnnc1C(CCc1ccccc1)N1CCC2(CC1)C(=O)NCN2c1ccccc1 (configuration not stated)	none (no result: PHOSPHO1 block, Efa HMGR inh, PABP polyA inh, eIF4H FP inh)
Nc1c(C(=O)NCc2ccco2)c2nc3ccccc3nc2n1CCN1CCCCC1	PABP polyA inh active, eIF4H FP inh 72
CCn1nc(-c2ccccc2)nc2c(=O)n(C)c(=O)nc1-2	eIF4H FP inh inconclusive
Cc1cccc(N2C(=O)NC(=O)/C(=C/c3ccc([N+](=O)[O-])o3)C2=O)c1	PABP polyA inh active, eIF4H FP inh 80 (no result: PABP1 MLLE inh)
COc1ccc(N2C(=O)/C(=C/c3cc(C)n(-c4ccc(C)cn4)c3C)C(=O)NC2=S)c(OC)c1	PABP polyA inh active
COc1cc(/C=C2\C(=O)NC(=O)N(c3ccccc3)C2=O)c([N+](=O)[O-])cc1OC	PABP1 MLLE inh 49
Cc1ccccc1-n1c(C)cc(/C=C2/C(=O)NC(=O)N(Cc3ccco3)C2=O)c1C	PABP polyA inh active, eIF4H FP inh inconclusive
Oc1ccc(O)c2c1C1(Cl)C(Cl)=C(Cl)C2(Cl)C1(Cl)Cl	none (no result: PHOSPHO1 block, Efa HMGR inh, PABP polyA inh, eIF4H FP inh)
O=C1NCN(c2ccccc2)C12CCN(C(c1ccnc3ccccc13)c1nnnn1C1CCCC1)CC2 (configuration not stated)	none (no result: PHOSPHO1 block, Efa HMGR inh, PABP polyA inh, eIF4H FP inh)
O=C(COC(=O)c1cc(Br)cc(Br)c1O)NC12CC3CC(CC(C3)C1)C2	none (no result: PHOSPHO1 block, Efa HMGR inh, PABP polyA inh, eIF4H FP inh)
CCCNc1nc(OC)nc(N2CC3CC(C2)c2cccc(=O)n2C3)n1 (configuration not stated)	Efa HMGR inh 9.9
O=C1NC(=S)N(c2ccc(F)cc2)C(=O)/C1=C/c1ccco1	none (no result: Efa HMGR inh, PABP1 MLLE inh)
Cc1ccc2cc(C=C(C#N)C#N)c(Cl)nc2c1	eIF4H FP inh inconclusive, PABP1 MLLE inh 53
O=C(O)CCC(=O)NCCC1=c2ccccc2=N/C1=C\c1c(O)n(Cc2ccc(F)cc2)c(=S)[nH]c1=O	PHOSPHO1 block 97 (no result: Efa HMGR inh)
NC(=O)c1ccc(N=Cc2c(O)n(Cc3ccco3)c(=O)[nH]c2=O)cc1	PABP polyA inh active (no result: Efa HMGR inh)
Cn1c(O)c(C(=O)c2ccccc2)c(=O)n(C)c1=O	PABP polyA inh active, eIF4H FP inh 56
CN(C)c1ccc(/C=C2\C(=O)NC(=O)N(Cc3ccc(F)cc3)C2=O)cc1	PABP polyA inh active, eIF4H FP inh inconclusive (no result: Efa HMGR inh)
CCC(C)n1c(O)c(C=Nc2cccc(C(F)(F)F)c2)c(=O)[nH]c1=S (configuration not stated)	PABP polyA inh active, eIF4H FP inh 60
CC(CC(C)(C)N1CC1)=NNC(=O)Nc1cccc2ccccc12	none (no result: PHOSPHO1 block, Efa HMGR inh, PABP polyA inh, eIF4H FP inh)
Cc1ccc(/C=C2\C(=O)NC(=O)N(CCc3ccc(F)cc3)C2=O)o1	PABP polyA inh active, eIF4H FP inh inconclusive
CCc1ccc(N2C(=O)NC(=O)C(Cc3ccc(OC)cc3OC)C2=O)cc1 (configuration not stated)	PHOSPHO1 block 95
Cc1cc(N2CCCC2)ccc1C=C(C#N)C#N	eIF4H FP inh inconclusive
CCCCn1c(O)c(C(C)=NCCc2c[nH]c3ccccc23)c(=O)[nH]c1=O	PABP polyA inh active, eIF4H FP inh 84 (no result: Efa HMGR inh)
COC1CC2C=C(C)C=CC=CC(=O)NC(c3ccccc3)CC=CCCC(O)CC(=O)C2=C1O (configuration not stated)	none (no result: PHOSPHO1 block, Efa HMGR inh, PABP polyA inh, eIF4H FP inh)
CCCCCCCCc1ccc(O)cc1	none (no result: PHOSPHO1 block, Efa HMGR inh, PABP polyA inh, eIF4H FP inh)
CNc1ccc2nc3ccccc3[n+](C)c2c1	PABP polyA inh inconclusive, eIF4H FP inh inconclusive, PABP1 MLLE inh 86 (no result: Efa HMGR inh)
CC(C)(C)C(=O)N1Cc2cc(N3CCCCC3)ccc2-n2nncc2C1	none (no result: PHOSPHO1 block, Efa HMGR inh, PABP polyA inh, eIF4H FP inh)
C=CCn1c(O)c(C(C)=NCCc2c[nH]c3ccccc23)c(=O)[nH]c1=O	none (no result: Efa HMGR inh)
Cn1c(O)c(C(=O)c2ccccc2F)c(=O)n(C)c1=O	none
Cc1cc(/C=C2\C(=O)NC(=O)N(c3ccc(F)cc3)C2=O)c(C)n1-c1ccc(C(=O)O)cc1	PABP polyA inh active
CN(C)c1ccc2c(c1)N=C(c1ccco1)OP2(=S)N1CCOCC1 (configuration not stated)	PHOSPHO1 block 90
CCC(C)(O)C(=O)OC1C(=O)OC2CC3C(C)=CC(O)C(O)C3(C)C3C4(O)OCC23C1C(C)C4O (configuration not stated)	none (no result: PHOSPHO1 block, Efa HMGR inh, PABP polyA inh, eIF4H FP inh)
Nc1cncc(C(=O)O)c1	eIF4H FP inh 53!
CCCn1cc(C(=O)O)cn1	Efa HMGR inh 14
O=c1[nH]c(=S)n(Cc2ccco2)c(O)c1C=NCc1cccs1	PHOSPHO1 block 95, PABP polyA inh active, eIF4H FP inh 53
COc1ccc(-n2nnnc2C(CCSC)N2CCC3(CC2)C(=O)NCN3c2ccccc2)cc1 (configuration not stated)	none (no result: PHOSPHO1 block, Efa HMGR inh, PABP polyA inh, eIF4H FP inh)
OCCNc1c2c(nc3ccccc13)CCCC2	none
